# Assays:
# Assay in all cases: SPOT peptide array binding signal intensity (averaged, normalized) (arbitrary units (background-subtracted, floor 0; scale differs between SH3 domains)); higher = stronger binding of the SH3 domain to the peptide
# [1] = target: AgAbp1
# Description: (§1)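 GST-tagged SH3 domains from S. cerevisiae (Sc), A. gossypii (Ag), C. albicans (Ca) and S. pombe (Sp) were incubated at 10 ug/ml overnight at 4 C on cellulose SPOT membranes carrying 292 synthetic 15-mer peptides mined from the S. cerevisiae proteome (cysteines replaced by serines). Binding was detected with anti-GST antibody, HRP secondary and chemiluminescence, quantified with Genespotter, and reported as normalized spot intensities averaged over biological replicates.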
# [2] = target: AgBbc1
# Description: as §1
# [3] = target: AgBem1-D1
# Description: as §1
# [4] = target: AgBzz1-D1
# Description: as §1
# [5] = target: AgBzz1-D2
# Description: as §1
# [6] = target: AgCyk3
# Description: as §1
# [7] = target: AgFus1
# Description: as §1
# [8] = target: AgHof1
# Description: as §1
# [9] = target: AgHse1
# Description: as §1
# [10] = target: AgLsb1
# Description: as §1
# [11] = target: AgLsb4
# Description: as §1
# [12] = target: AgMyo5
# Description: as §1
# [13] = target: AgNbp2
# Description: as §1
# [14] = target: AgRvs167
# Description: as §1
# [15] = target: AgSho1
# Description: as §1
# [16] = target: AgSla1-D1-D2
# Description: as §1
# [17] = target: AgSla1-D3
# Description: as §1
# [18] = target: CaAbp1-D1
# Description: as §1
# [19] = target: CaAbp1-D2
# Description: as §1
# [20] = target: CaBbc1
# Description: as §1
# [21] = target: CaBem1-D1
# Description: as §1
# [22] = target: CaBzz1-D1
# Description: as §1
# [23] = target: CaBzz1-D2
# Description: as §1
# [24] = target: CaCyk3
# Description: as §1
# [25] = target: CaFus1
# Description: as §1
# [26] = target: CaHof1
# Description: as §1
# [27] = target: CaHse1
# Description: as §1
# [28] = target: CaLsb1
# Description: as §1
# [29] = target: CaLsb4
# Description: as §1
# [30] = target: CaMyo5
# Description: as §1
# [31] = target: CaNbp2
# Description: as §1
# [32] = target: CaRvs167
# Description: as §1
# [33] = target: CaRvs167-3
# Description: as §1
# [34] = target: CaSho1
# Description: as §1
# [35] = target: CaSla1-D1-D2
# Description: as §1
# [36] = target: CaSla1-D3
# Description: as §1
# [37] = target: ScAbp1
# Description: as §1
# [38] = target: ScBbc1
# Description: as §1
# [39] = target: ScBem1-D1
# Description: as §1
# [40] = target: ScBzz1-D1
# Description: as §1
# [41] = target: ScBzz1-D2
# Description: as §1
# [42] = target: ScCyk3
# Description: as §1
# [43] = target: ScFus1
# Description: as §1
# [44] = target: ScHof1
# Description: as §1
# [45] = target: ScHse1
# Description: as §1
# [46] = target: ScLsb1
# Description: as §1
# [47] = target: ScLsb2
# Description: as §1
# [48] = target: ScLsb3
# Description: as §1
# [49] = target: ScLsb4
# Description: as §1
# [50] = target: ScMyo3
# Description: as §1
# [51] = target: ScMyo5
# Description: as §1
# [52] = target: ScNbp2
# Description: as §1
# [53] = target: ScPex13
# Description: as §1
# [54] = target: ScRvs167
# Description: as §1
# [55] = target: ScSho1
# Description: as §1
# [56] = target: ScSla1-D1-D2
# Description: as §1
# [57] = target: ScSla1-D3
# Description: as §1
# [58] = target: SpAbp1-D1
# Description: as §1
# [59] = target: SpBbc1
# Description: as §1
# [60] = target: SpBzz1-D1
# Description: as §1
# [61] = target: SpBzz1-D2
# Description: as §1
# [62] = target: SpCyk3
# Description: as §1
# [63] = target: SpHof1
# Description: as §1
# [64] = target: SpHof1-2
# Description: as §1
# [65] = target: SpHof1-3
# Description: as §1
# [66] = target: SpHse1
# Description: as §1
# [67] = target: SpLsb1
# Description: as §1
# [68] = target: SpLsb4
# Description: as §1
# [69] = target: SpMyo1
# Description: as §1
# [70] = target: SpNbp2
# Description: as §1
# [71] = target: SpPex13
# Description: as §1
# [72] = target: SpRvs167
# Description: as §1
# [73] = target: SpSla1-D1-D2
# Description: as §1
# [74] = target: SpSla1-D3
# Description: as §1
binder,measurement,setting,value
NILKRRPLKLEAPSK,SPOT peptide array binding signal intensity,[1],27.5
same,SPOT peptide array binding signal intensity,[2],0.25
same,SPOT peptide array binding signal intensity,[3],65
same,SPOT peptide array binding signal intensity,[4],14
same,SPOT peptide array binding signal intensity,[5],8
same,SPOT peptide array binding signal intensity,[6],≤ 0
same,SPOT peptide array binding signal intensity,[7],77
same,SPOT peptide array binding signal intensity,[8],1.25
same,SPOT peptide array binding signal intensity,[9],1740
same,SPOT peptide array binding signal intensity,[10],0.5
same,SPOT peptide array binding signal intensity,[11],41
same,SPOT peptide array binding signal intensity,[12],≤ 0
same,SPOT peptide array binding signal intensity,[13],32
same,SPOT peptide array binding signal intensity,[14],4.5
same,SPOT peptide array binding signal intensity,[15],≤ 0
same,SPOT peptide array binding signal intensity,[16],7
same,SPOT peptide array binding signal intensity,[17],≤ 0
same,SPOT peptide array binding signal intensity,[18],478
same,SPOT peptide array binding signal intensity,[19],96
same,SPOT peptide array binding signal intensity,[20],1.25
same,SPOT peptide array binding signal intensity,[21],≤ 0
same,SPOT peptide array binding signal intensity,[22],≤ 0
same,SPOT peptide array binding signal intensity,[23],14
same,SPOT peptide array binding signal intensity,[24],8
same,SPOT peptide array binding signal intensity,[25],534
same,SPOT peptide array binding signal intensity,[26],0.25
same,SPOT peptide array binding signal intensity,[27],27.5
same,SPOT peptide array binding signal intensity,[28],≤ 0
same,SPOT peptide array binding signal intensity,[29],≤ 0
same,SPOT peptide array binding signal intensity,[30],1.5
same,SPOT peptide array binding signal intensity,[31],284
same,SPOT peptide array binding signal intensity,[32],31.7
same,SPOT peptide array binding signal intensity,[33],24
same,SPOT peptide array binding signal intensity,[34],93.5
same,SPOT peptide array binding signal intensity,[35],10.5
same,SPOT peptide array binding signal intensity,[36],≤ 0
same,SPOT peptide array binding signal intensity,[37],296
same,SPOT peptide array binding signal intensity,[38],≤ 0
same,SPOT peptide array binding signal intensity,[39],10
same,SPOT peptide array binding signal intensity,[40],12
same,SPOT peptide array binding signal intensity,[41],≤ 0
same,SPOT peptide array binding signal intensity,[42],33
same,SPOT peptide array binding signal intensity,[43],149
same,SPOT peptide array binding signal intensity,[44],≤ 0
same,SPOT peptide array binding signal intensity,[45],2660
same,SPOT peptide array binding signal intensity,[46],2.5
same,SPOT peptide array binding signal intensity,[47],1
same,SPOT peptide array binding signal intensity,[48],76
same,SPOT peptide array binding signal intensity,[49],2
same,SPOT peptide array binding signal intensity,[50],0.25
same,SPOT peptide array binding signal intensity,[51],≤ 0
same,SPOT peptide array binding signal intensity,[52],46
same,SPOT peptide array binding signal intensity,[53],≤ 0
same,SPOT peptide array binding signal intensity,[54],2.5
same,SPOT peptide array binding signal intensity,[55],368
same,SPOT peptide array binding signal intensity,[56],39
same,SPOT peptide array binding signal intensity,[57],≤ 0
same,SPOT peptide array binding signal intensity,[58],64.5
same,SPOT peptide array binding signal intensity,[59],0.75
same,SPOT peptide array binding signal intensity,[60],64
same,SPOT peptide array binding signal intensity,[61],≤ 0
same,SPOT peptide array binding signal intensity,[62],≤ 0
same,SPOT peptide array binding signal intensity,[63],48.8
same,SPOT peptide array binding signal intensity,[64],≤ 0
same,SPOT peptide array binding signal intensity,[65],699
same,SPOT peptide array binding signal intensity,[66],1400
same,SPOT peptide array binding signal intensity,[67],1
same,SPOT peptide array binding signal intensity,[68],3.5
same,SPOT peptide array binding signal intensity,[69],≤ 0
same,SPOT peptide array binding signal intensity,[70],58
same,SPOT peptide array binding signal intensity,[71],≤ 0
same,SPOT peptide array binding signal intensity,[72],1.33
same,SPOT peptide array binding signal intensity,[73],2
same,SPOT peptide array binding signal intensity,[74],≤ 0
